Inconclusive results are not listed. Activity calls are given as the source filed them. Unless noted, calls come from the whole dose curve; as a rule, active = well fitted curve in the direction sought with a large enough effect in the repeat runs; inconclusive = weak or mixed curves; inactive = no such curve, though single readings can be large; an effect the other way counts as inactive or inconclusive.
Tests used:
[1] = qHTS assay for small molecule agonists of the p53 signaling pathway (AID 651631; calls by dose curve; note: nearly all actives have a fitted effect of over 15% in size)
How it was run: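 Readout was fluorescence from the LiveBLAzer FRET substrate, applied for 2 h at room temperature after 16 h compound exposure at 37 °C. Cells were the p53RE-bla HCT-116 line, with beta-lactamase driven by p53 response elements.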

[2] = qHTS assay for small molecules that induce genotoxicity in human embryonic kidney cells expressing luciferase-tagged ATAD5 (AID 651632); note: nearly all actives have a fitted effect of over 15% in size
How it was run: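 HEK293T cells carrying a luciferase reporter tagged to ATAD5 were exposed to compound or DMSO vehicle for 16 hr at 37C, 5% CO2. Amplite was added, and after 30 min at room temperature luciferase activity was read as a marker of ATAD5 induction.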

[3] = qHTS assay for small molecules that induce genotoxicity in human embryonic kidney cells expressing luciferase-tagged ATAD5 - cell viability (AID 651634; calls by dose curve; note: nearly all actives have a fitted effect of over 25% in size)
How it was run: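 HEK293T cells expressing luciferase-tagged ATAD5 were exposed to compound or DMSO for 15.5 hr at 37C, 5% CO2. Viability was then read as live-cell protease activity by CellTiter-Fluor fluorescence after 30 min at 37C.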

[4] = qHTS assay for small molecule disruptors of the mitochondrial membrane potential - cell viability (AID 720634; calls by dose curve;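 note: human HepG2 liver cancer cells; series mostly up to about 83 µM; nearly all actives have a fitted effect of over 20% in size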)
How it was run: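 HepG2 cells seeded overnight at 37 C, then exposed to compound or DMSO for 1 hr at 37 C, 5% CO2. m-MPI dye added, then CellTiter-Glo for 30 min at room temperature; viability read as ATP luminescence.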

[5] = qHTS assay for small molecule disruptors of the mitochondrial membrane potential (AID 720635)
How it was run: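 HepG2 cells (2,000/well) attached overnight at 37C, then took compound for 1 hr at 37C, 5% CO2. Mito-MPS dye was added for 30 min; fluorescence was read at 490/535 nm (monomers) and 540/590 nm (aggregates).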

[6] = qHTS assay to test for compound auto fluorescence at 590 nm (red) in HepG2 cells (AID 720674)
How it was run: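 Rose Bengal sodium served as the red fluorophore standard. HepG2 monolayers (overnight attachment, MEM with 10% FBS) were exposed to test compounds for 1 hr at 37 C and read at Ex 540/Em 590 nm.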

[7] = qHTS assay to test for compound auto fluorescence at 535 nm (green) in HepG2 cells (AID 720675)
[8] = qHTS assay to test for compound auto fluorescence at 460 nm (blue) in HEK293 cells (AID 720678)
How it was run: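 Auto fluorescence in the blue band was quantified as triamterene equivalency. HEK293 cells were seeded at 2,000/well, dosed after a 4-5 hr attachment, and kept overnight at 37C before the 405/460 nm reading.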

[9] = qHTS assay to test for compound auto fluorescence at 590 nm (red) in HEK293 cells (AID 720679)
How it was run: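 Autofluorescence equivalency to Rose Bengal sodium, 540/590nm, in HEK293 cells exposed overnight to 23 nL compound per well.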

[10] = qHTS assay to test for compound auto fluorescence at 535 nm (green) in HEK293 cells (AID 720680)
[11] = qHTS assay to test for compound auto fluorescence at 460 nm (blue) in HEK293 cell free culture (AID 720681)
How it was run: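 Test compounds were pinned into cell-free culture medium (DMEM with 10% FBS) and fluorescence was read directly at Ex/Em 405/460 nm. Signals were expressed as fluorescence equivalents of triamterene, with DMSO vehicle as control.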

[12] = qHTS assay to test for compound auto fluorescence at 535 nm (green) in HEK293 cell free culture (AID 720682)
How it was run: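 Compounds were pin-transferred into cell-free DMEM with 10% FBS, and green fluorescence was read at excitation 485 nm and emission 535 nm. Intensities were expressed as fluorescein-equivalent values.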

[13] = qHTS assay to test for compound auto fluorescence at 590 nm (red) in HEK293 cell free culture (AID 720683)
How it was run: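 Tox21 10K library compounds were pinned into cell-free DMEM with 10% FBS and fluorescence was read at excitation 540 nm. Activity is expressed as Rose Bengal sodium equivalency.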

[14] = qHTS assay to test for compound auto fluorescence at 590 nm (red) in HepG2 cell free culture (AID 720684)
How it was run: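 Measured in medium alone (MEM containing 10% FBS) following pintool addition of compound; emission at 590 nm with 540 nm excitation, referenced to Rose Bengal sodium.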

[15] = qHTS assay to test for compound auto fluorescence at 460 nm (blue) in HepG2 cell free culture (AID 720685)
How it was run: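 Compound (23 nL) or DMSO pinned into cell-free MEM with 10% FBS; blue fluorescence read at 405/460 nm excitation/emission, expressed as auto-fluorescence equivalency to triamterene.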

[16] = qHTS assay to test for compound auto fluorescence at 535 nm (green) in HepG2 cell free culture (AID 720686)
[17] = qHTS assay to test for compound auto fluorescence at 460 nm (blue) in HepG2 cells (AID 720687)
How it was run: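 Cells (2,000/well in MEM with 10% FBS) attached overnight at 37 C, then were exposed to compound or DMSO for 1 hr at 37 C, 5% CO2. Fluorescence read at Ex/Em 405/460 nm, expressed as triamterene-equivalent signal.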

[18] = target: Glucocorticoid receptor (Homo sapiens) (UniProt P04150); experiment: qHTS assay to identify small molecule agonists of the glucocorticoid receptor (GR) signaling pathway (AID 720691; active = well fitted activation curve with a large enough effect in the signal ratio in the repeat runs, not every such curve was filed as active; the % refers to the signal ratio)
Sequence of Glucocorticoid receptor (Homo sapiens) (P04150 whole entry, looked up): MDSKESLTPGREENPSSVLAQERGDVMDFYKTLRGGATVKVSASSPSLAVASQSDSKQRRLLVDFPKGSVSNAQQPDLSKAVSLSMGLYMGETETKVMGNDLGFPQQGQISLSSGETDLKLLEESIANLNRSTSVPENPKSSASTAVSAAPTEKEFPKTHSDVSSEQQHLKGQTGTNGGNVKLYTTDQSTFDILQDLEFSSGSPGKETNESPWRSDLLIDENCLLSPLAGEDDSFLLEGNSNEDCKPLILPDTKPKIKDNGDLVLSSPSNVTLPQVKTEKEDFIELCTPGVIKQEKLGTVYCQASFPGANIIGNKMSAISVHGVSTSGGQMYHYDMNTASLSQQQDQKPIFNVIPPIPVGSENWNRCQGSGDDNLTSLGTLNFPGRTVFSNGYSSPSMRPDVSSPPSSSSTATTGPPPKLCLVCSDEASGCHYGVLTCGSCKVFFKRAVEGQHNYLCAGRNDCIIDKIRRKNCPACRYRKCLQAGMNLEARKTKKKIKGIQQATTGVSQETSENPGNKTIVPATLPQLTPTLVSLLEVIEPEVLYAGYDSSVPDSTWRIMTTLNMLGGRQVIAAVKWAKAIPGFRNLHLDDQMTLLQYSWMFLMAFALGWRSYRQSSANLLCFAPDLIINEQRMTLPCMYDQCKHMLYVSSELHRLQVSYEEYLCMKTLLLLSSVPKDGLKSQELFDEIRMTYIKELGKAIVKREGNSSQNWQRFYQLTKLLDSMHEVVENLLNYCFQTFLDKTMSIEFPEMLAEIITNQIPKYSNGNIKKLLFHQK
How it was run: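 GR-bla HeLa cells (beta-lactamase reporter under glucocorticoid response element) were plated 4 h at 37 C/5% CO2, given compounds in DMSO, and incubated 18 h at 37 C. LiveBLAzer B/G FRET substrate was added for 2 h at room temperature, then fluorescence intensity read.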

[19] = qHTS assay for small molecule agonists of the p53 signaling pathway - cell viability (AID 651633; calls by dose curve; note: series mostly up to about 83 µM; nearly all actives have a fitted effect of over 30% in size)
How it was run: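 p53RE-bla cells, seeded at 4,000 per well and rested 5 h at 37 C/5% CO2, received compounds in DMSO for 16 h at 37 C. CellTiter-Glo was then added, and luminescence was read after 30 min at room temperature to gauge cytotoxicity.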

[20] = target: Glucocorticoid receptor (Homo sapiens) (UniProt P04150); experiment: qHTS assay to identify small molecule antagonists of the glucocorticoid receptor (GR) signaling pathway (AID 720692; active = well fitted inhibition curve with a large enough effect in the signal ratio in the repeat runs, not every such curve was filed as active; the % refers to the signal ratio)
How it was run: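 GR-bla HeLa cells (beta-lactamase reporter under glucocorticoid response element) were pre-plated 4 h at 37 C, treated with compounds plus 5 nM dexamethasone (final) for 18 h, then read by LiveBLAzer B/G FRET fluorescence after 2 h.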
% is set by controls: 0 for no effect and ±100 for the full control effect.

CC(C)(Sc1cc(C(C)(C)C)c(O)c(C(C)(C)C)c1)Sc1cc(C(C)(C)C)c(O)c(C(C)(C)C)c1
inactive: Potency [1] | Potency [2] | outcome [3] | outcome [4] | Potency [5] | fluorescence, relative to Rose Bengal [6] 0.757% [at 18.6 µM] | fluorescence, % of fluorescein control [7] -0.143% [at 18.6 µM] | fluorescence, % of triamterene [8] -0.428% [at 18.6 µM] | fluorescence, % of fluorescent control [9] -1.27% [at 18.6 µM] | fluorescence, % of fluorescein [10] 0.0112% [at 18.6 µM] | fluorescence, % of fluorescent control [11] -0.101% [at 18.6 µM] | activity change [12] 0.0049% [at 18.6 µM] | fluorescence, % of fluorescent control [13] -0.146% [at 18.6 µM] | fluorescence, % of Rose Bengal [14] -0.645% [at 18.6 µM] | fluorescence, % of fluorescent control [15] -0.0941% [at 18.6 µM] | fluorescence, % of fluorescein control [16] -0.106% [at 18.6 µM] | fluorescence, % of fluorescent control [17] 0.0012% [at 18.6 µM] | Potency [18]

CN(C)CCC[C@@]1(c2ccc(F)cc2)OCc2cc(C#N)ccc21
inactive: Potency [1] | Potency [2] | outcome [19] | outcome [3] | outcome [6] | outcome [7] | outcome [8] | outcome [9] | outcome [10] | outcome [11] | outcome [13] | outcome [14] | outcome [15] | outcome [16] | outcome [17] | Potency [18] | outcome [20]

CC(C)OC(=O)C(C(=O)OC(C)C)=C1SC=CS1
inactive: Potency [1] | Potency [2] | outcome [19] | outcome [3] | outcome [6] | outcome [7] | outcome [8] | outcome [9] | outcome [10] | outcome [11] | outcome [12] | outcome [13] | outcome [14] | outcome [15] | outcome [16] | outcome [17] | Potency [18] | outcome [20]

CCCCCCCCCCCCCCCCN(C)C
inactive: activation [1] -4.5% [at 8.3 µM] | activation [2] 2.36% [at 8.08 µM] | activity change, negative = cytotoxicity [19] 8.53% [at 8.08 µM] | activity, negative = cytotoxicity [3] -13.5% [at 8.08 µM] | fluorescence, relative to Rose Bengal [6] 0.017% [at 3.72 µM] | fluorescence, % of fluorescein control [7] -0.0084% [at 3.72 µM] | fluorescence, % of triamterene [8] -0.0322% [at 3.72 µM] | fluorescence, % of fluorescent control [9] -0.181% [at 3.72 µM] | fluorescence, % of fluorescein [10] 0.0696% [at 3.72 µM] | fluorescence, % of fluorescent control [11] -0.0334% [at 3.72 µM] | activity change [12] 0.0487% [at 3.72 µM] | fluorescence, % of fluorescent control [13] 0.0064% [at 3.72 µM] | fluorescence, % of Rose Bengal [14] -0.0248% [at 3.72 µM] | fluorescence, % of fluorescent control [15] -0.0345% [at 3.72 µM] | fluorescence, % of fluorescein control [16] 0.006% [at 3.72 µM] | fluorescence, % of fluorescent control [17] -0.0699% [at 3.72 µM] | activation [18] -0.164% [at 6.9 µM] | activity change, negative = inhibition [20] -19.5% [at 7.04 µM]

O=C1c2ccccc2C(=O)N1CO
inactive: Potency [1] | Potency [2] | outcome [3] | outcome [4] | outcome [6] | outcome [7] | outcome [8] | outcome [9] | outcome [10] | outcome [11] | outcome [12] | outcome [13] | outcome [14] | outcome [15] | outcome [16] | outcome [17] | Potency [18] | outcome [20]

CC(=O)OC1CCC(C(C)(C)C)CC1 (stereo not given)
inactive: Potency [1] | Potency [2] | outcome [19] | outcome [3] | outcome [4] | outcome [6] | outcome [7] | outcome [8] | outcome [9] | outcome [10] | outcome [11] | outcome [13] | outcome [14] | outcome [15] | outcome [16] | outcome [17] | Potency [18] | outcome [20]

CCCCOCCCC
inactive: Potency [1] | Potency [2] | outcome [19] | outcome [3] | outcome [4] | outcome [6] | outcome [7] | outcome [8] | outcome [9] | outcome [10] | outcome [11] | outcome [13] | outcome [14] | outcome [15] | outcome [16] | outcome [17] | Potency [18] | outcome [20]

— PubChem BioAssay (Tox21)
